Measurements reported in PubChem BioAssay (NCI).
Compounds without any hit were thinned out: in the full panel of roughly 79,000, 15% have a hit. The source made the active and inactive calls. No stated cut-off is given here; in the data, active means growth inhibition above about 70%; inactive means the rest.

Experiments:
[1] = NCI Yeast Anticancer Drug Screen. Data for the rad52 strain (AID 147);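 further: 0% = growth of vehicle-treated control cultures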; conditions: S. cerevisiae rad52 mutant growth inhibition, active compounds read high
Procedure, shortened: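 Inhibition of yeast growth, referenced to vehicle controls, was the measured output for a strain with defective DNA damage repair.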

[2] = NCI Yeast Anticancer Drug Screen. Data for the wt1 strain (AID 149);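 further: 0% = growth of vehicle-treated wt1 cultures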; conditions: S. cerevisiae wt1 strain (SPY 50644) growth inhibition, active compounds read high
Procedure, shortened: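 Compounds are added to wt1 yeast cultures. Growth is then measured. Inhibition is expressed relative to vehicle-treated controls.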

[3] = NCI Yeast Anticancer Drug Screen. Data for the rad50EPP+ strain (AID 151);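 further: 0% = growth of vehicle-treated control cultures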; conditions: S. cerevisiae rad50 mutant strain, active compounds read high
Procedure, shortened: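 Genetically defined yeast (rad50EPP+, DNA damage repair alteration) is grown with compound, and inhibition of growth is expressed relative to vehicle-treated controls.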

[4] = NCI Yeast Anticancer Drug Screen. Data for the mgt1 strain (AID 153); conditions: S. cerevisiae mgt1 mutant growth inhibition, active compounds read high
Procedure, shortened: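 In the mgt1 strain, test compounds were added and growth inhibition was determined relative to vehicle-treated controls.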

[5] = NCI Yeast Anticancer Drug Screen. Data for the rad50 strain (AID 155);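 further: 0% = growth of vehicle-only cultures of the same strain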; conditions: S. cerevisiae rad50 strain growth inhibition, active compounds read high
Procedure, shortened: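 Inhibition values express reduced yeast growth in compound-treated cultures relative to vehicle-treated controls.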

[6] = NCI Yeast Anticancer Drug Screen. Data for the mec2-1 strain (AID 157); conditions: S. cerevisiae mec2-1 strain, active compounds read high
Procedure, shortened: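 Each compound was tested on mec2-1 yeast, a strain altered in DNA damage repair or cell cycle control. Growth inhibition is reported relative to vehicle.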

[7] = NCI Yeast Anticancer Drug Screen. Data for the rad14 strain (AID 159);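 further: 0% = growth of vehicle-treated control cultures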; conditions: S. cerevisiae rad14 strain growth inhibition, active compounds read high
Procedure, shortened: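 A mutant yeast strain defective in DNA damage repair is treated with compound; inhibition of its growth is scored against untreated, vehicle-exposed cultures.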

[8] = NCI Yeast Anticancer Drug Screen. Data for the sgs1 mgt1 strain (AID 161);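 further: 0% = growth of cultures given vehicle only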; conditions: S. cerevisiae sgs1 mgt1 strain, active compounds read high
Procedure, shortened: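 Mutant yeast exposed to compound; growth scored against vehicle-only wells.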

[9] = NCI Yeast Anticancer Drug Screen. Data for the CLN2oe strain (AID 163);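 further: 0% = growth of vehicle-only control cultures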; conditions: S. cerevisiae CLN2oe strain, active compounds read high
Procedure, shortened: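 First, the altered yeast strain was treated with each compound; second, its growth was measured; finally, inhibition was derived by comparison with vehicle controls.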

[10] = NCI Yeast Anticancer Drug Screen. Data for the cln2 rad14 strain (AID 165);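 further: 0% = growth equal to vehicle treated cultures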; conditions: S. cerevisiae cln2 rad14 strain, active compounds read high
Procedure, shortened: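 Test compounds were added to cln2 rad14 yeast cultures; inhibition of growth was then determined by comparison with vehicle treatment.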

[11] = NCI Yeast Anticancer Drug Screen. Data for the bub3 strain (AID 167); conditions: S. cerevisiae bub3 mutant strain, active compounds read high
Procedure, shortened: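 Steps: expose the mutant yeast strain to compound; grow alongside vehicle-treated cultures; measure growth; express inhibition against the vehicle cultures.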

[12] = NCI Yeast Anticancer Drug Screen. Data for the wt2 strain (AID 169);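 further: 0% = growth of vehicle-treated yeast cultures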; conditions: S. cerevisiae wt2 strain growth inhibition, active compounds read high
Procedure, shortened: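 The panel's yeast strains carry defined changes in DNA repair or cell cycle genes. Each strain is grown with compound, and growth loss is scored relative to vehicle.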

[13] = NCI Yeast Anticancer Drug Screen. Data for the mlh1 strain (AID 171);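 further: 0% = growth of vehicle-treated control cultures of the same strain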; conditions: S. cerevisiae mlh1 strain growth inhibition, active compounds read high
Procedure, shortened: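 Inhibition values reflect reduced yeast growth in the presence of compound, referenced to vehicle controls, using a strain chosen for its alteration in DNA repair or cell cycle control.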

[14] = NCI Yeast Anticancer Drug Screen. Data for the sgs1 strain (AID 173);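 further: 0% = growth of vehicle-only control cultures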; conditions: S. cerevisiae sgs1 mutant, active compounds read high
Procedure, shortened: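 Vehicle-treated cultures served as reference for growth inhibition of a yeast strain altered in DNA damage repair or cell cycle control after compound exposure.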

[15] = NCI Yeast Anticancer Drug Screen. Data for the mlh1 rad18 strain (AID 175); conditions: S. cerevisiae mlh1 rad18 strain growth inhibition, active compounds read high
Procedure, shortened: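 Inhibition values reflect reduced growth of mutant yeast versus vehicle-treated controls following compound exposure; the mutations affect DNA damage repair.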

[16] = NCI Yeast Anticancer Drug Screen. Data for the rad18 strain (AID 177); conditions: S. cerevisiae rad18 mutant growth inhibition, active compounds read high
Procedure, shortened: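 Steps: expose repair-mutant yeast to compound; measure growth; express as inhibition relative to vehicle control.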

[17] = at 5.0 µM (retest, dose inferred, filed as 0.5)
[18] = at 50.0 µM (retest, dose inferred, filed as 5.0)

Measured: growth inhibition

O=C1CSC(c2ccccc2)N1c1ccc(-c2ccc(-n3c(-c4ccccc4)nc4ccccc4c3=O)cc2)cc1 (stereo not drawn)
inactive: [1]; at 1.2 µM 0% | [1]; at 3.7 µM 1% | [1]; at 11.0 µM 3% | [1]; at 33.0 µM 6% | [1]; at 100.0 µM 38% | [2]; at 1.2 µM -2% | [2]; at 3.7 µM 0% | [2]; at 11.0 µM -2% | [2]; at 33.0 µM -19% | [2]; at 100.0 µM -7% | [3]; at 1.2 µM 3% | [3]; at 3.7 µM 9% | [3]; at 11.0 µM 15% | [3]; at 33.0 µM 20% | [3]; at 100.0 µM 24% | [4]; at 1.2 µM 0% | [4]; at 3.7 µM 1% | [4]; at 11.0 µM 0% | [4]; at 33.0 µM 22% | [4]; at 100.0 µM 64% | [5]; at 1.2 µM 0% | [5]; at 3.7 µM 1% | [5]; [17] -2% | [5]; at 11.0 µM 2% | [5]; at 33.0 µM 13% | [5]; [18] 44% | [5]; at 50.0 µM 57.1% | [5]; at 100.0 µM 43% | [6]; at 1.2 µM 0% | [6]; at 3.7 µM -1% | [6]; [17] -1% | [6]; at 11.0 µM 2% | [6]; at 33.0 µM 4% | [6]; [18] 27% | [6]; at 50.0 µM 30.7% | [6]; at 100.0 µM 40% | [7]; at 1.2 µM 1% | [7]; at 3.7 µM 7% | [7]; at 11.0 µM 14% | [7]; at 33.0 µM 36% | [7]; at 100.0 µM 44% | [8]; [17] 6% | [8]; [18] 45% | [9]; at 1.2 µM 5% | [9]; at 3.7 µM 3% | [9]; at 11.0 µM 6% | [9]; at 33.0 µM 6% | [9]; at 100.0 µM 10% | [10]; [17] 40% | [10]; [18] -1% | [10]; at 50.0 µM 36% | [11]; at 1.2 µM 2% | [11]; at 3.7 µM 5% | [11]; [17] 3% | [11]; at 11.0 µM 12% | [11]; at 33.0 µM 23% | [11]; at 100.0 µM 59% | [12]; at 1.2 µM 0% | [12]; at 3.7 µM -3% | [12]; at 11.0 µM -2% | [12]; at 33.0 µM 7% | [12]; at 100.0 µM 28% | [13]; at 1.2 µM -1% | [13]; at 3.7 µM -2% | [13]; at 11.0 µM -1% | [13]; at 33.0 µM 14% | [13]; at 100.0 µM 54% | [14]; at 1.2 µM 1% | [14]; at 3.7 µM 1% | [14]; at 11.0 µM 6% | [14]; at 33.0 µM 23% | [14]; at 100.0 µM 46% | [15]; [17] -20% | [16]; at 1.2 µM -1% | [16]; at 3.7 µM 2% | [16]; at 11.0 µM 8% | [16]; at 33.0 µM 15% | [16]; at 100.0 µM 20%
active: [8]; at 50.0 µM 91.1% | [11]; [18] 77% | [11]; at 50.0 µM 82.3% | [15]; [18] 83% | [15]; at 50.0 µM 82.7%
